# The full data set covers some 8,800 targets. This sample favours those with a hit. About 0.5% of all pairs of compound and target were hits.
# Compound: C1=CC=C(C=C1)[C@H](COC2=CC3=C(C=C2)NC(=O)N3)NC(=O)C4=CC=CN(C4=O)CC5=CC(=C(C=C5)F)F
# Experiment: log2 fold change, soluble protein after heating vs DMSO (PISA); higher = thermal stabilisation; K562 lysate, 10 uM; active = over 0.2 and 3.5 SD of the protein, either way, in both replicates (recomputed)
# In short: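 Log-two fold change in thermal stability relative to solvent controls is reported from duplicates. For each sample, crude K562 extract from dounce-homogenised pellets in PBS pH 7.4 with 1 mM MgCl2, at 1 mg/mL protein, was treated with 10 μM compound for 30 min. Aliquots heated for 3 min across 48°C-58°C were pooled, brought to 0.5% NP-40 at 4°C and cleared at 21,000xg for 90 min. The supernatant was quantified by TMTpro 16plex LC-MS/MS with channel sums equalised.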
# UniProt P0C2W1, sequence (P0C2W1 whole entry, looked up): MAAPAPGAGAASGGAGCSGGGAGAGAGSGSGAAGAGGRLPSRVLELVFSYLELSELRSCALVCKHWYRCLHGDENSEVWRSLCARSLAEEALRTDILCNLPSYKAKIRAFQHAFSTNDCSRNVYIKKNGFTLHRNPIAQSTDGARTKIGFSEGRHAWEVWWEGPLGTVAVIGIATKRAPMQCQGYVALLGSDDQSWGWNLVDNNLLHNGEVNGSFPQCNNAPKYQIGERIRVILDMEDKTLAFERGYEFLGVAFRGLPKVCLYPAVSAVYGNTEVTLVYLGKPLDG
# UniProt P58012, sequence (P58012 whole entry, looked up): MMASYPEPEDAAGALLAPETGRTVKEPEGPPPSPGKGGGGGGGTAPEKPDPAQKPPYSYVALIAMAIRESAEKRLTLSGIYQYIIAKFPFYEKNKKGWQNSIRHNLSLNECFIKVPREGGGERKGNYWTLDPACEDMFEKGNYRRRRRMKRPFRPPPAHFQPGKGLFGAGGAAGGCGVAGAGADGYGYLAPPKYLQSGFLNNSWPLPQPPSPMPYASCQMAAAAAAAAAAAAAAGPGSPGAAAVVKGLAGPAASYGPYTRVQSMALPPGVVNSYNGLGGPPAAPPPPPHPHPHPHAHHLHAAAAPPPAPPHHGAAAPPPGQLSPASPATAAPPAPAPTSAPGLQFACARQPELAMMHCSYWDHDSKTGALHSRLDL
# UniProt Q9H6S3, sequence (Q9H6S3 whole entry, looked up): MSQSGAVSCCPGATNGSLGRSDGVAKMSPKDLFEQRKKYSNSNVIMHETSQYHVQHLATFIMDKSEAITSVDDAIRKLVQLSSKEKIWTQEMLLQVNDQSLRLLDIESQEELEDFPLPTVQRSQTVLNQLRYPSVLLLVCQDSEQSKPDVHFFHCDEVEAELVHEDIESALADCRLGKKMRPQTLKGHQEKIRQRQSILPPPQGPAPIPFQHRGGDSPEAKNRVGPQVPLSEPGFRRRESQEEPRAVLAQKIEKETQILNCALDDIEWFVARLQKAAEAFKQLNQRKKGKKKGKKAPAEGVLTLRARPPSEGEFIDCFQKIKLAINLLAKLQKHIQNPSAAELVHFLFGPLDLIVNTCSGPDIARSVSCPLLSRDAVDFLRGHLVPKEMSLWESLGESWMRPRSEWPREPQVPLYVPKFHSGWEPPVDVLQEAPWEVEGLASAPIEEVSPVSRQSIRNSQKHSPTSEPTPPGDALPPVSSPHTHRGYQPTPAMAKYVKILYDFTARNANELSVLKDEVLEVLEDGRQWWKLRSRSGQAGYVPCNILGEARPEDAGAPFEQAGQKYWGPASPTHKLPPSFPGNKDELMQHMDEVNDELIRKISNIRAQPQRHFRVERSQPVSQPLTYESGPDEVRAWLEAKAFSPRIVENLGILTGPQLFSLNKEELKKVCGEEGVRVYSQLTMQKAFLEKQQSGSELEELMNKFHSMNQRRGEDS
# UniProt Q06547, sequence (Q06547 whole entry, looked up): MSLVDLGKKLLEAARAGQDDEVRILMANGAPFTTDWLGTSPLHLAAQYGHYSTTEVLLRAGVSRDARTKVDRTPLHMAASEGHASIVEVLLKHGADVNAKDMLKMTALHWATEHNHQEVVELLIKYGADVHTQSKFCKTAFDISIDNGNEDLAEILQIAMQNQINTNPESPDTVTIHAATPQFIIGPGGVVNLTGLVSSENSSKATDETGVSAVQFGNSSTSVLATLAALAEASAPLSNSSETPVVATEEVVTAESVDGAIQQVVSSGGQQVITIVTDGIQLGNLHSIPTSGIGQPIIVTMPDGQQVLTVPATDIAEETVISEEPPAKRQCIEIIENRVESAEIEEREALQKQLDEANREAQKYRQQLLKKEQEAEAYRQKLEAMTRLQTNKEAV
# UniProt Q9NZC3, sequence (Q9NZC3 whole entry, looked up): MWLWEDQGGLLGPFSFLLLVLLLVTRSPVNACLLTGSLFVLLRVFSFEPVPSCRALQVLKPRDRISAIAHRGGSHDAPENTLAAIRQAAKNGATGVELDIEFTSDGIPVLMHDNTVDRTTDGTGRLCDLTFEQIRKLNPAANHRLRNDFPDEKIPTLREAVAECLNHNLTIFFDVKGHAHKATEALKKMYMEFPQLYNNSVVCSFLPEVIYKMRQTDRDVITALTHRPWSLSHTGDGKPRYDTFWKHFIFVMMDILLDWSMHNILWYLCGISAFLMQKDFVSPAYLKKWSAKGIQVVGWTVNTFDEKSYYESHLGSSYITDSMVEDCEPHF
# UniProt P35916, sequence (P35916 whole entry, looked up): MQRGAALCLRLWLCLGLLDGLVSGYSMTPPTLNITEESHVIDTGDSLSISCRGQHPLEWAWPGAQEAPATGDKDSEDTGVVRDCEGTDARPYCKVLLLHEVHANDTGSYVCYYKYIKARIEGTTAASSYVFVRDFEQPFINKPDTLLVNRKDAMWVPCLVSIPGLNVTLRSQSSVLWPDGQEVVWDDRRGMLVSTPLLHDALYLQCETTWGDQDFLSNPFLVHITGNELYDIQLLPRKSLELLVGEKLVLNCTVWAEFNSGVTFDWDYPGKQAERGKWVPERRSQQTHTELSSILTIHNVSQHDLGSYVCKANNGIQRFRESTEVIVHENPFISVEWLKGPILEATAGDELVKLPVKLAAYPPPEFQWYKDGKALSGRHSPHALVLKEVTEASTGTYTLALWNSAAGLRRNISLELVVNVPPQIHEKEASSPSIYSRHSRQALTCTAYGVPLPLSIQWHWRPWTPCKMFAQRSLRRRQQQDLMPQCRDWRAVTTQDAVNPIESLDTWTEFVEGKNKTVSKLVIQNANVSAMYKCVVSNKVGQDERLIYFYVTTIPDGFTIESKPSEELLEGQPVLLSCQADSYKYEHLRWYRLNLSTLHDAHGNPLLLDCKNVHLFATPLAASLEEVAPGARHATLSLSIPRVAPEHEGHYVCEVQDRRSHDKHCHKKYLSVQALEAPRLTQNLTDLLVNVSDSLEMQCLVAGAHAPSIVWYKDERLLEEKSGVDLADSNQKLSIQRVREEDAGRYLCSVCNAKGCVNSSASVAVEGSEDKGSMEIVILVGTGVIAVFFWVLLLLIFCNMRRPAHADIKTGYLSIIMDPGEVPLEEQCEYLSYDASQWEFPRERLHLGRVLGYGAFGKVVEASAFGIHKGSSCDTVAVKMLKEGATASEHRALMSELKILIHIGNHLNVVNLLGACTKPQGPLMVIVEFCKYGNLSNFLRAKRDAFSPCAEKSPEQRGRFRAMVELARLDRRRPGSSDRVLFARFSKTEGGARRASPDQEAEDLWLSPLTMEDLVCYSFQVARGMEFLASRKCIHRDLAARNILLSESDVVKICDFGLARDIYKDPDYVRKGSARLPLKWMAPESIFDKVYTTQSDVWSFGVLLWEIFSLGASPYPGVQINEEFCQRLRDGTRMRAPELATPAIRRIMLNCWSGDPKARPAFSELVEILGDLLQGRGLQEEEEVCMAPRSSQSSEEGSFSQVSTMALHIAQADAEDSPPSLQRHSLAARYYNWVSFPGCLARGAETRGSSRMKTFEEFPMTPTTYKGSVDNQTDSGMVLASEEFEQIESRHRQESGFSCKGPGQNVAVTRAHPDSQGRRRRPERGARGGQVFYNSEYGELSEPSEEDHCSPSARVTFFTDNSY
# UniProt O95718, sequence (O95718 whole entry, looked up): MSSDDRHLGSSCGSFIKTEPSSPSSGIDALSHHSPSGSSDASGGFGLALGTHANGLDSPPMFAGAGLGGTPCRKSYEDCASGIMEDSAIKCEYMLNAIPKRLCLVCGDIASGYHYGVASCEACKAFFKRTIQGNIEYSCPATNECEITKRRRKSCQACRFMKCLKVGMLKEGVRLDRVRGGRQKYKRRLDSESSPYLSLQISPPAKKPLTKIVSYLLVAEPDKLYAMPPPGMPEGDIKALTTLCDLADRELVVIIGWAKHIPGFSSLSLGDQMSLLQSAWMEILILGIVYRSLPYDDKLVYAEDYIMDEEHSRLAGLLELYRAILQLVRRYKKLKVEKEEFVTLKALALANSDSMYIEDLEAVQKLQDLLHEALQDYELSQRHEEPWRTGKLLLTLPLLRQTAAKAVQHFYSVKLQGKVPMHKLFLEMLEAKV
# UniProt Q9P0K8, sequence (Q9P0K8 whole entry, looked up): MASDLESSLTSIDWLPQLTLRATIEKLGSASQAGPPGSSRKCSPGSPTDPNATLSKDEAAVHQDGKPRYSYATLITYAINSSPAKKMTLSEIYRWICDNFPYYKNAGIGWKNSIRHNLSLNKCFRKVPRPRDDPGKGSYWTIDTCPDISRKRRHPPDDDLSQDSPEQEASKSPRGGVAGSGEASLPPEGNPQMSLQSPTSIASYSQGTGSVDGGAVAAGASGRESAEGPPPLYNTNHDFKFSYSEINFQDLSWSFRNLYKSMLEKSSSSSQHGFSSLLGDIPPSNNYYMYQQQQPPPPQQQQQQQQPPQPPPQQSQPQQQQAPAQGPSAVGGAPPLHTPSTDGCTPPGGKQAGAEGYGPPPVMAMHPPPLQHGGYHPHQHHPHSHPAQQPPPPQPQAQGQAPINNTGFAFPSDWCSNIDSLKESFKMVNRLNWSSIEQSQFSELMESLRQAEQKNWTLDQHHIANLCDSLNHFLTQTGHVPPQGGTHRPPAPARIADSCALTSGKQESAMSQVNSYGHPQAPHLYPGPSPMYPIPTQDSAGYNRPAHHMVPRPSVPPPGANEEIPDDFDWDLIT
# UniProt P11413, sequence (P11413 whole entry, looked up): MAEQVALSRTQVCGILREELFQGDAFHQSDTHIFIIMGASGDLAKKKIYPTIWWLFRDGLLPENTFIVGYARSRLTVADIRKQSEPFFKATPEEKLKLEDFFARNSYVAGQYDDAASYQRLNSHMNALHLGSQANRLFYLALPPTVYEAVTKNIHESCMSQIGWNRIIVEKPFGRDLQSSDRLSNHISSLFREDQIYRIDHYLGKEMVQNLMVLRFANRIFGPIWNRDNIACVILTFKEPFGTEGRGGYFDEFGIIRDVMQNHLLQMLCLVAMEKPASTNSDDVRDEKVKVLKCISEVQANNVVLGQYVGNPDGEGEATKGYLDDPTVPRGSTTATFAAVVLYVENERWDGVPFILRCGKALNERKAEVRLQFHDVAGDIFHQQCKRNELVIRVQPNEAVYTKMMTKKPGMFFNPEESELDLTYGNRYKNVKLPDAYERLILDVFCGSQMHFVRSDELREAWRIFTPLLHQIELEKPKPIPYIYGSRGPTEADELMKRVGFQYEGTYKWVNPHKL
row,Target,log2 fold change
1,GBA2 (UniProt Q9HCG7),0.046 (inactive)
2,EHHADH (UniProt Q08426),0.035 (inactive)
3,GART (UniProt C9JZG2),-0.131 (inactive)
4,EPN2 (UniProt I3L356),0.12 (inactive)
5,FOXJ2 (UniProt Q9P0K8),0.022 (inactive)
6,DYRK1A isoform 2 (UniProt Q13627),-0.001 (inactive)
7,EPS8L2 (UniProt Q9H6S3),0.124 (inactive)
8,FBXO45 (UniProt P0C2W1),-0.079 (inactive)
9,DTWD1 (UniProt Q8N5C7),-0.003 (inactive)
10,ESRRB isoform 1 (UniProt O95718),-0.147 (inactive)
11,ERG28 (UniProt Q9UKR5),0.001 (inactive)
12,DST isoform 3 (UniProt Q03001),-0.039 (inactive)
13,ERCC4 (UniProt Q92889),-0.038 (inactive)
14,GABPB1 (UniProt Q06547),0.044 (inactive)
15,FOXL2 (UniProt P58012),0.135 (inactive)
16,GAA (UniProt P10253),-0.001 (inactive)
17,EIF2AK1 (UniProt Q9BQI3),0.006 (inactive)
18,GDE1 (UniProt Q9NZC3),-0.085 (inactive)
19,GAMT (UniProt Q14353),-0.025 (inactive)
20,FLT4 (UniProt P35916),0.006 (inactive)
21,FAT2 (UniProt Q9NYQ8),-0.009 (inactive)
22,G6PD isoform 2 (UniProt P11413),0.023 (inactive)
